Source: PubChem BioAssay (Broad Institute)
EWS-Fli inh: EWS/Fli-driven NR0B1 reporter inhibitors, primary screen, A673 cells, NR0B1 luciferase, luminescence, MLPCN library. viability-normalised. inhibition, % at 12.6 µM. actives 0.67% (n = 350,000). AID 651661, 2012;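 active = mean inhibition of at least 50% after viability correction, with every replicate also passing that limit; inconclusive = mean reaches 50% but only one of two replicates passes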;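 also: firefly luciferase signal divided by Alamar Blue viability fluorescence both relative to DMSO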
Shn3 3UTR inh: reduction of Shn3 3'UTR firefly luciferase signal, primary screen, Schnurri-3 inhibitor project, cell-based, Clone20 osteoblasts, set 2 | actives 0.52% (n = 360,000) | inhibition, % at 12.5 µM | Clone20 osteoblast Shn3 3'UTR firefly luciferase, 24 h;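 active = mean inhibition of at least 75% with every replicate also reaching 75%; inconclusive = mean inhibition at least 75% but some replicate below; inactive = mean inhibition below 75%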;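 also: 0% = median of neutral control wells and 100% = pilot-screen positive control compound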
MITF TRPM1 inh: inhibitors of MITF-dependent TRPM1 promoter reporter, primary screen, cell-based, SK-MEL-5, single point, luciferase | SK-MEL-5 TRPM1 promoter luciferase, 24 h | inhibition, % at 12.5 µM | actives 0.83% (n = 330,000) | AID 488899, 2010;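 active = mean inhibition across replicates of 60% or more, whatever share of single replicates reaches that level; inconclusive = some that reach 60%, reason not given; inactive = mean inhibition across replicates below 60%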
LMP1 NFkB inh: EBV LMP1-driven NF-kappaB luciferase reporter inhibitors, primary screen, cell-based, luminescence, single point | inhibition, % at 12.5 µM | LMP1-induced NF-kappaB luciferase reporter cells | actives 0.69% (n = 350,000); in the data active = inhibition above about 41%; inconclusive = no clear call, values can overlap the other calls;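 also: 0% = neutral control wells and 100% = reference inhibitor control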
PAX8 reporter: inhibitors of PAX8-driven TPO luciferase reporter, primary screen, RMG-I cells, single concentration; SteadyGlo, 24 h; inhibition, % at 12.6 µM; actives 1.2% (n = 360,000); AID 652154, 2013;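 active = mean replicate inhibition at least 60% with every replicate also reaching 60%; inconclusive = only one of the two criteria is met; inactive = mean below 60% and not all replicates reaching 60%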;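 also: luciferase light reporting Pax8 driven TPO promoter activity; plate controls were median of neutral control wells for no effect and mitoxantrone controls for full effect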
LGR2 antag: inhibitors of bursicon-induced LGR2 CRE-luciferase signal, primary screen, cell-based, HEK293, CRE-luciferase reporter, bursicon stimulation; AID 720647, 2013; inhibition, % at 9.99 µM; actives 0.35% (n = 380,000); bursicon-stimulated, 4 h; Drosophila bursicon receptor LGR2 (rickets);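 active = drop in luminescence signal, shown as inhibition above about 50% in the replicate tests, limit read from the data, passing the limit was not always enough; inconclusive = probably only some replicates passing the limit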;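 also: agonist challenge used bursicon conditioned medium at about half maximal strength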
Starred values were filed as active, the others as inactive; ? = inconclusive; nt = not tested or not shown. An excerpt weighted towards active compounds, which were near 2.2% of everything screened.

SMILES	EWS-Fli inh	Shn3 3UTR inh	MITF TRPM1 inh	LMP1 NFkB inh	PAX8 reporter	LGR2 antag
C[C@]12CCC3C(CC[C@H]4C[C@H](O)CC[C@]34C)C1CCC2=O (some centres not stated)	1.6	85.7*	2.3	5.9	-39.8	16.8
COC(=O)[C@H]1[C@H](CO)[C@H]2Cn3c(ccc(-c4cccc(F)c4)c3=O)[C@@H]1N2Cc1ccncc1	1.5	nt	nt	nt	2.6	5.4
CCCNC(=O)[C@@H]1[C@@H](CO)[C@@H]2Cn3c(cccc3=O)[C@H]1N2CCC	3.1	nt	nt	nt	-1.3	1.5
O=C1NCN(c2ccccc2)C12CCN(C(c1ccccc1)c1nnnn1-c1ccc3c(c1)OCCO3)CC2 (configuration not stated)	-27.6	-3.0	nt	nt	15.1	2.3
O=C(CF)N(O)c1ccc(C=Cc2ccccc2)cc1	-25.7	-2.9	-19.1	87.9*	-164.7	58.3*
CCC(=O)O[C@H]1CC[C@H]2[C@@H]3CCC4=CC(=O)CC[C@]4(C)[C@H]3CC[C@]12C	-3.1	13.0	2.2	87.2*	nt	5.8
COc1cc2c(c(OC)c1OC)-c1ccc(O)c(=O)cc1[C@@H](NC(C)=O)CC2	46.4	-2.9	6.3	-0.6	9.6	-15.8
CCCCCc1nc2c(c(=O)c3ccccc3n2C)c(=O)n1C1CCCCCC1	25.3	90.1*	7.8	0.9	nt	nt
COc1ccc(C#Cc2ccc([C@@H]3[C@H]4CN(C(=O)Cc5ccccc5)CCCCN4[C@H]3CO)cc2)cc1	19.6	nt	nt	nt	7.4	22.2
COC(=O)C1=C(c2ccccc2OCc2ccccc2)C[C@@H]2CC[C@H]1N2C(=O)NCc1ccc(C(F)(F)F)cc1	-6.5	33.9	1.8	14.8	-1.7	33.5
COC(=O)[C@H]1[C@H](CO)[C@H]2Cn3c(ccc(-c4ccccc4F)c3=O)[C@@H]1N2Cc1cccnc1	-7.7	nt	nt	nt	-22.0	2.5
COC(=O)[C@@H]1[C@@H](CO)[C@@H]2Cn3c(cccc3=O)[C@@H]2N1CC1CC1	7.1	nt	nt	nt	nt	30.6
C#C[C@]1(O)CC[C@H]2[C@@H]3CCC4=CC(=O)CC[C@]4(C)[C@H]3CC[C@@]21C	-2.5	5.6	-11.3	80.9*	-0.8	-2.4
COC(=O)[C@@H]1[C@@H](CO)[C@@H]2Cn3c(ccc(-c4ccc(F)cc4)c3=O)[C@H]1N2Cc1cccnc1	-3.0	nt	nt	nt	nt	-4.0
CCOc1ccc(-c2c(C)n(-c3ccc(OCC)cc3)c3[n+]2CCCCC3)cc1	49.0	88.1*	76.2*	34.6	87.3*	47.4
COC(=O)C1=C(c2ccc(F)cc2OCc2ccccc2)C[C@@H]2CC[C@H]1N2C(=O)NCc1ccc(C(F)(F)F)cc1	7.0	93.4*	10.1	-1.9	87.8*	22.4
COc1ccc(OC(=O)N(C)C[C@@H]2OCc3ccccc3-c3c(n(C)c4ccccc34)C(=O)N([C@@H](C)CO)C[C@@H]2C)cc1	-1.1	nt	nt	nt	17.5	-8.3
COc1ccc(C#Cc2ccc([C@@H]3[C@H](CO)N4CCCCN(C(=O)Cc5ccccc5)C[C@@H]34)cc2)cc1	11.2	nt	nt	nt	-3.2	0.3
COC1CCC(OC2CC(C3(C)CCC4(CC(O)C(C)C(C(C)/C=C(\C)C(=O)C(C)CC(C)C(=O)O)O4)O3)OC3(OC(C4OC(O)(CO)C(C)CC4C)CC3C)C2C)OC1C (configuration not stated)	64.7*	79.0	84.4*	-10.5	105.7*	nt
C/C=C/c1ccc([C@@H]2[C@@H](CO)N3CCCCN(C(=O)Cc4ccncc4)C[C@@H]23)cc1	2.3	nt	nt	nt	-0.7	1.5
CCOC(=O)c1ccccc1C(=O)OCC	-11.8	-17.4	8.8	-2.4	-13.0	1.8
O=c1[nH]c2ccccc2n1C1CCN(C(c2ccccc2)c2nnnn2-c2ccc3c(c2)OCCO3)CC1 (configuration not stated)	16.7	73.2	nt	nt	80.5*	19.1
CCOC(=O)c1cccc(-[n+]2c(-c3ccccc3)cc(-c3ccccc3)cc2-c2ccccc2)c1	16.8	-2.1	68.0*	5.1	89.1*	15.4
